Compounds with a hit are over-represented: about 6.1% of the library has one in this group of screens.
D1 agonist: human D1 receptor agonism; HEK293 T-REx D1 cells, calcium flux, agonist mode; activation, % at 2 µM; 360,000 compounds, 1% hits; in the data active = activation above about 30%; also: 0% is about no effect
Target sequence (P21728 whole entry, looked up): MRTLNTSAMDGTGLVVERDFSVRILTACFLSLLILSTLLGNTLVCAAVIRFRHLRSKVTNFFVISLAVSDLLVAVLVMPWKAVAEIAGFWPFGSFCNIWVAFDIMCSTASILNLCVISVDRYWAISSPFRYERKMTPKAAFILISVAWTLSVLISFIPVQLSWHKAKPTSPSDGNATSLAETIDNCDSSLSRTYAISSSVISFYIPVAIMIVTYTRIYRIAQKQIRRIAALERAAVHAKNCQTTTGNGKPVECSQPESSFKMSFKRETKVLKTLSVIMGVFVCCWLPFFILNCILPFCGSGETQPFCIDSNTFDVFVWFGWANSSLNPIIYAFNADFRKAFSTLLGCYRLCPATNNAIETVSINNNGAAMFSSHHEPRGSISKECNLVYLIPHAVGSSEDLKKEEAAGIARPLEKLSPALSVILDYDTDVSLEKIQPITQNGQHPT
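Agonism was scored from calcium flux recorded over 180 s (1 read/s) after pintool compound addition, following a 10-cycle baseline. Cells were inducible force-coupled HEK293 TREx D1, plated overnight at 30 C and loaded with no-wash calcium dye.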
D1 antag: human D1 dopamine receptor antagonism; activity change, negative = inhibition, % at 10 µM; P21728; AID 504652; HEK293 TREx D1 cells, calcium flux, dopamine EC80; active compounds read low; 360,000 compounds, 3.2% hits; in the data active = activity change below about -30%; also: % is scaled to controls: 0 for no effect and ±100 for the full control effect
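Calcium flux readout: force-coupled, inducible Hek293 Trex D1 line, cells induced overnight at 30 C with tetracycline, dye-loaded 30–90 min at RT. Antagonism scored against EC80 dopamine challenge given 180 s after compound.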
D1 potentiator: human D1 dopamine receptor positive modulation; 360,000 compounds, 0.036% hits; potentiation, % at 10 µM; P21728; AID 504651; HEK293 TREx D1 cells, calcium flux, dopamine EC20 potentiation; in the data active = potentiation above about 30%; also: 0% is about no effect
D3 ag: D3 dopamine receptor (human) agonism; D3R DiscoveRx beta-arrestin cells, luminescence, 90 min; AID 652048; max activation, %; 410,000 compounds, 0.58% hits; P35462; in the data active = max activation above about 30%; also: 0% is about no effect
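Cells at 1500/well, incubated overnight, then treated with pinned compounds (dopamine as control) for 90 min at 37 degrees C. DiscoveRx reagent added for 30 - 60 minutes at room temperature; luminescence read.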
DRD3 antagonist: blocks the human D3 dopamine receptor | max response, negative = inhibition, % | D3R cells, DiscoveRx beta-arrestin luminescence, antagonist mode; active compounds read low | 360,000 compounds, 2.5% hits | P35462; in the data active = max response below about -50%; inconclusive = no clear call, values can overlap the other calls; also: % is scaled to controls: 0 for no effect and ±100 for the full control effect
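Cells expressing the human receptor were seeded at 1500 cells/well, incubated overnight at 37 degrees C in 5% CO2, then exposed to library compounds with dopamine controls for 90 minutes at 37 degrees C before luminescent detection.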
The depositor's hits bear a star; ? = inconclusive; · = no result given.

SMILES	D1 agonist	D1 antag	D1 potentiator	D3 ag	DRD3 antagonist
Cc1ccccc1CSCC(=O)NC1CCCC1	-3	-45*	-2	2	-1
C#CCOCCOCCOCCNc1nc(N2CCN(C(=O)CCCCCCCCCCNC(=O)[C@H](CCCCN)n3cc(CCO)nn3)CC2)nc(N2CCN(C(=O)CCCCCCCCCCNC(=O)[C@H](CCCCN)n3cc(C[C@@H](C)CC)nn3)CC2)n1	70*	30	13	0	0
CCOC(=O)C1=C(CNCCc2ccc(Cl)cc2)NC(=O)NC1c1ccc2c(c1)OCO2 (centres undefined)	2	9	-2	0	-16
CC(NC(=O)c1ccccc1F)C1CC1 (centres undefined)	2	0	-1	6	15
O=C(CN1C(=O)CCSc2ccccc21)Nc1ccccc1F	5	-14	-6	1	·
CC(=O)c1ccc(N2CCN(c3ncnc4c3cnn4-c3cc(Cl)ccc3C)CC2)cc1	1	-2	1	28	·
CC1C(=O)N2CCCc3cc(NC(=O)CC(C)(C)C)cc1c32 (centres undefined)	2	-25	-12	0	0
CCC[C@@H](CN1CCC[C@H]1CN1C(N)=NC[C@@H]1Cc1ccccc1)N1C[C@@H](Cc2ccccc2)N(CCc2ccc(Cl)c(Cl)c2)C1=N	·	·	·	-46	-87*
CCOC(=O)c1c(NC(=O)COc2cccc(C)c2C)sc2c1CCCCC2	1	-44*	4	8	·
CCOc1cc(/C=N/NC(N)=S)cc(Br)c1OCc1ccccc1C	1	-4	8	1	-15
Cc1cc(SCc2ccc(Br)cc2)nc(=O)[nH]1	5	8	1	21	5
COc1ccc(S(=O)(=O)N2CCOCC2)cc1NC(=O)c1ccccc1C	1	-8	-4	1	-5
FC(F)(F)c1cc(Cl)c2nc(-c3ccco3)c(Cc3ccccc3C(F)(F)F)n2c1	·	·	·	-10	-30
CCCCCCCCCCOC(=O)Cn1c(COc2ccccc2C)[n+](C)c2ccccc21	76*	4	-4	-15	?
O=C(OCCN1CCOCC1)c1ccc(Cl)cc1Cl	3	-11	3	-2	-22
CCN1CCc2c(C#N)c(N3CCCCC3)nc(N3CCOCC3)c2C1	1	-7	-2	0	-53*
CCOc1ccc(NS(=O)(=O)c2ccc3c(c2)N(C(C)=O)CC3)cc1	8	-32*	-5	6	-1
O=C1CCC(C(=O)N2CCCCCC2)CN1Cc1cccc(C(F)(F)F)c1 (centres undefined)	1	-17	1	0	-14
O=C(O)c1ccccc1-c1ccc(/C=C/c2cc(C(F)(F)F)[nH]c(=O)n2)o1	146*	-15	0	-9	-22
Nc1cc(=O)[nH]c(SCC(=O)Nc2cc(S(=O)(=O)N3CCCCCC3)ccc2Cl)n1	·	·	·	4	8
Cc1cc(C)c(C)c(OCCCCN(C)Cc2ccccc2)c1	2	-2	1	-2	-71*
CC(=O)c1ccc(N2CCN(S(=O)(=O)c3ccc4c(c3)CC(C)N4C(=O)C3CC3)CC2)cc1 (centres undefined)	6	-6	-6	3	4
COCCNC(=O)c1c(CS(=O)(=O)c2ccccc2)noc1C(=O)NCc1ccccc1	3	10	0	36*	13
CCCOc1ccc(C(=O)Nc2ccc(Cl)cn2)cc1	0	-50*	-4	0	3
COc1ccc(C(CNC(=O)c2ccc(S(=O)(=O)Nc3ccccc3OC)cc2)N2CCCC2)cc1 (centres undefined)	·	·	·	-19	-17
SMILES	D1 agonist	D1 antag	D1 potentiator	D3 ag	DRD3 antagonist
Cc1ccccc1NS(=O)(=O)c1ccc2[nH]cc(C(=O)NC(C)c3ccccc3)c(=O)c2c1 (centres undefined)	7	-43*	-2	4	·
COc1nccnc1NS(=O)(=O)c1ccc(NC(=S)NC(=O)/C=C/c2ccccc2)cc1	0	3	-8	-10	-63*
COCCNC(=O)C1CCCN(Cc2cccc(C(F)(F)F)c2)CC1 (centres undefined)	·	·	·	-10	?
COC(=O)c1cc(S(=O)(=O)N2CCN(c3ccc(C(C)=O)cc3)CC2)c[nH]1	5	-32*	1	2	-17
O=c1nc(/C=C/c2ccc(-c3ccc(F)cc3)o2)cc(C(F)(F)F)[nH]1	98*	-20	0	·	·
O=C(O)c1cccc(OCCN2CCCC2=O)c1	6	-32*	-3	3	2
Cc1ccc(CN2CCN(/N=C/c3cc(Br)ccc3O)CC2)cc1	3	-7	4	-37	-87*
O=C(CSc1nc2[nH]c(=O)cc(O)c2s1)Nc1cccc(Br)c1	2	2	4	-3	-11
O=C1CN(C(=O)COC(=O)c2cccs2)c2ccccc2N1	3	-30*	9	1	10
CC(=O)Nc1ccc(OCCCN2CCC(C(O)(c3ccccc3)c3ccccc3)CC2)cc1	·	·	·	-12	-104*
Cc1nn(CCc2nn[nH]n2)c2nc(C(F)(F)F)cc(C(F)(F)F)c12	6	-4	-4	3	21
O=C(O)c1cn(-c2ccc(F)cc2)c2cc(Cl)c(F)cc2c1=O	2	-4	4	5	-7
COc1ccc(NC(=O)C2Cc3c(-c4ccc5c(c4)OCO5)ccnc3O2)cc1OC (centres undefined)	·	·	·	1	18
CCS(=O)(=O)c1ncc(Cl)c(C(=O)Nc2ccc(S(=O)(=O)N3CCC(C)CC3)cc2)n1	2	-66*	-13	-36	-61*
COc1cc(Cl)c(S(=O)(=O)N2CCN(c3c(C)cccc3C)CC2)cc1Cl	1	5	-6	-8	·
CCOC(=O)C(CC)n1nc(C)c2c(C)n(-c3ccc(C)cc3)nc2c1=O (centres undefined)	5	-48*	-4	4	·
COc1ccc(OC)c(NC(=O)Nc2ccc3c(c2)CCC3)c1	1	-49*	-6	-22	?
COC(=O)C1CCN(S(=O)(=O)c2c[nH]c(=O)[nH]c2=O)CC1	·	·	·	-2	-23
Cc1ccc(SCc2nc(-c3ccc(C(=O)NCCc4ccc(Cl)cc4)cc3)oc2C)cc1	4	2	-1	-7	·
C=C(C)c1cc2c(ccc3ccc(=O)oc32)o1	·	·	·	-12	8
CC(COc1ccccc1)NC(C)C(O)c1ccc(O)cc1 (centres undefined)	3	-17	-5	-71	-87*
COc1ccc(Cn2c(SCc3ccc(C(=O)NC4CCCCC4)cc3)nc3ccncc32)cc1	12	-8	-4	-3	·
